Results published in PubChem BioAssay AID642 (Vanderbilt High Throughput Screening Facility, 2007).
In all, about 2,200 compounds went through this assay and about 2,000 (91%) were called active. So high a share suggests a set chosen from earlier hits. A selection follows. Values without a mark were called inactive.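 The calls were made as follows: active = luminescence in either of two replicates above the same-plate mean plus 3 SD of the low-dose dopamine control; inactive = the rest.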

These compounds were tested against D(1A) dopamine receptor (Homo sapiens) (UniProt P21728) (assay: D1 receptor positive allosteric modulators, retest, confirmation, cell-based, HEK293 D1, CRE-luciferase, duplicate (AID 642)). Conditions: dopamine EC30 potentiation, at 10 µM, stronger effect = higher value.
Chain of D(1A) dopamine receptor (Homo sapiens) (P21728 whole entry, looked up): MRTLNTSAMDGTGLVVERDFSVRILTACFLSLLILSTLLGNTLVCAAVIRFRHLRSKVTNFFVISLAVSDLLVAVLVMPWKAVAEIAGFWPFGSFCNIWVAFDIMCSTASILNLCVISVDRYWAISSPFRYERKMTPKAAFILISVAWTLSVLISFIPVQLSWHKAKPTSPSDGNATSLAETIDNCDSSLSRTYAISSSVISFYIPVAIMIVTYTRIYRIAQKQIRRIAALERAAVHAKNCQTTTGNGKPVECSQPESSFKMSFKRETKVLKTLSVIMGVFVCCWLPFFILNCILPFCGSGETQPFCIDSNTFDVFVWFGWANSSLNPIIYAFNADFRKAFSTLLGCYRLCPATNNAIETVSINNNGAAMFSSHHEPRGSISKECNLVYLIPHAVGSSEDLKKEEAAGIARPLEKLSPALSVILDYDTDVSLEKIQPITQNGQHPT
With `CN(C)c1nc(N)nc(CSc2nnnn2-c2cccc3ccccc23)n1` the luminescence was 7470 (active).
For `Cn1c(/C(C#N)=C2/CCCCCN2)nc2ccccc21`, the luminescence was 15000 (active).
`c1ccc(COc2nsnc2N2CCOCC2)cc1` was tested, and the luminescence was 9440 (active).
`CCn1nc(C(=O)OCC(=O)N2c3ccccc3CC2C)c2ccccc2c1=O` (configuration not stated) was tested, and the luminescence was 13900 (active).
`O=C(c1ccco1)N1CCN=C1SCc1cccc(Cl)c1` was tested, and the luminescence was 9520 (active).
For `CCc1cc(=O)oc2cc(OCC(=O)N3CCCc4ccccc43)ccc12`, the luminescence was 14000 (active).
For `N#Cc1nc(Cc2ccccc2)oc1NCCc1ccccc1`, the luminescence was 8810 (active).
For `CCSc1nc(C)nc2c1oc1ccccc12`, the luminescence was 15900 (active).
In the case of `CCSc1ncnc2c(C#N)c3n(c12)CCCCC3`, the luminescence is reported as 18600 (active).
For `CC(=O)c1ccc(Oc2cc(C)nc(-n3nc(C)cc3C)n2)cc1`, the luminescence was 17900 (active).
`COc1ccc(-c2n[nH]c(C)c2-c2ccc(OC)c(OC)c2)c(O)c1` was tested, and the luminescence was 7480 (active).
In the case of `CCOC(=O)c1c(NC(=O)CSc2nnc(Cc3csc(N)n3)n2C)sc(C)c1C`, the luminescence is reported as 9070 (active).
With `COc1ccc(CCNC(=O)CCn2c(=O)oc3ccccc32)cc1OC` the luminescence was 12500 (active).
In the case of `Cc1ccc(C2CC(c3cccc(C)c3)n3nc(N)nc3N2)cc1` (configuration not stated), the luminescence is reported as 8720 (active).
`CCC(=O)NC(=Nc1nc2ccccc2s1)NC(=O)CC` was tested, and the luminescence was 18700 (active).
`CN1CCN(CC(O)COCc2ccc3c(c2)OCO3)CC1` (configuration not stated) was tested, and the luminescence was 6270 (active).
`Cn1c(=O)c2[nH]c(NCC3CCCO3)nc2n(-c2ccccc2)c1=O` (configuration not stated) was tested, and the luminescence was 8480 (active).
`COc1nc(NCc2ccc(Cl)cc2)nc(OC)n1` was tested, and the luminescence was 13700 (active).
With `c1ccc2c(NCC3CCCO3)nc(-c3ccncc3)nc2c1` (configuration not stated) the luminescence was 9880 (active).
In the case of `CCCc1nc(N)nc2c1C(=O)CC(C)(C)C2`, the luminescence is reported as 24100 (active).
`COc1ccc(CCNC(=O)c2cc3sccc3n2C)cc1OC` gave a luminescence of 7950.
For `CCCn1c(=O)c2[nH]c(C3CCCC3)nc2n(CCC)c1=O`, the luminescence was 22800 (active).
`COC(=O)Nc1ncc(CN2C(=O)c3ccccc3C2=O)s1` was tested, and the luminescence was 9780 (active).
`CCCS(=O)(=O)N1CCC(C(=O)NCCc2ccc(OC)c(OC)c2)CC1` showed a luminescence of 7140.
For `CCCc1nc(-c2ccccc2O)n(-c2ccccc2)n1`, the luminescence was 14800 (active).
For `Oc1ccc(-c2csc(Nc3cccnc3)n2)cc1`, the luminescence was 10600 (active).
`COc1ccc(-c2nn3c(-c4ccccc4)nnc3s2)cc1OC` was tested, and the luminescence was 22300 (active).
With `COc1ccc(CCNc2ncnc3nc[nH]c23)cc1OC` the luminescence was 14700 (active).
For `COc1cc(-c2nn3c(-c4cccc(C)c4)nnc3s2)cc(OC)c1OC`, the luminescence was 12800 (active).
For `CCOc1ccc(-c2nnn(CC(=O)N3CCN(c4ccc(OC)cc4)CC3)n2)cc1OCC`, the luminescence was 9620 (active).
`CC1CCN(c2oc(-c3ccccc3F)nc2C#N)CC1` was tested, and the luminescence was 8980 (active).
In the case of `N#Cc1nc(N)nc(N(c2ccccc2)c2ccccc2)n1`, the luminescence is reported as 13100 (active).
In the case of `O=C(CSc1nnc2scc(-c3ccc(F)cc3)n12)NCc1ccco1`, the luminescence is reported as 11300 (active).
With `CC(C)C1C2=C(CC(C)(C)CC2=O)ON1c1ccccc1` (configuration not stated) the luminescence was 12900 (active).
`Cc1cc(C(F)(F)F)nn1-c1nc(-c2ccco2)cc(C(F)(F)F)n1` was tested, and the luminescence was 8160 (active).
With `O=C(NCc1ccco1)c1cnn2c(C(F)(F)F)cc(-c3ccco3)nc12` the luminescence was 8660 (active).
In the case of `COc1ccc(CCN(C)C(=O)C2CCCN(Cc3ccc(OC)c(OC)c3)C2)cc1OC` (configuration not stated), the luminescence is reported as 7890 (active).
In the case of `Cc1ccc(S(=O)(=O)c2c(N)n(C)c3nc4ccccc4nc23)cc1`, the luminescence is reported as 11800 (active).
With `CCOc1ccc(Cn2c(SCCCCC#N)nc3c2c(=O)n(C)c(=O)n3C)cc1OCC` the luminescence was 14200 (active).
In the case of `CCOc1cc(C(=O)N2CCc3cc(OC)c(OC)cc3C2)ccc1OC(F)F`, the luminescence is reported as 24600 (active).
For `O=S(=O)(c1cccs1)N1CCc2ccccc2C1`, the luminescence was 12600 (active).
With `COc1ccc(-c2cc(C(F)(F)F)nc(S(C)(=O)=O)n2)cc1OC` the luminescence was 10100 (active).
With `CC1(C)Cc2ccccc2-c2nc(CN3CCOCC3)[nH]c(=O)c21` the luminescence was 19300 (active).
`COC(=O)[C@H](C(C)C)n1c(C)c(C(C)=O)c(C(C)=O)c1C` was tested, and the luminescence was 7760.
`CCCCc1c(O)nc2n(c1=O)CCS2` was tested, and the luminescence was 4500.
With `C=CCSc1nc2c(c(=O)[nH]1)C(C(C)C)C(C#N)=C(N)O2` (configuration not stated) the luminescence was 18500 (active).
For `Cc1nn(-c2ccccc2)c2c1C(=O)NC(=O)C(C)(C)C2`, the luminescence was 17700 (active).
`Nc1ccc(S(=O)(=O)NC(=O)c2ccccc2)cc1` showed a luminescence of 5620.
In the case of `O/N=C(\c1ccc2c(c1)OCCO2)C1CCCCC1`, the luminescence is reported as 10600 (active).
With `Cc1ccc(-c2nn(-c3ccccc3)cc2CN(Cc2ccccc2)C(=O)CCC(=O)O)o1` the luminescence was 9380 (active).
`CCNc1nc(NCC)nc(N(C)n2cnnc2)n1` was tested, and the luminescence was 15800 (active).
Compound `COc1ccc(-n2c(Cc3cccn3C)nnc2SCC(=O)Nc2cc(C)cc(C)c2)cc1` has a luminescence of 4890.
In the case of `CCOc1ccc2c(c1)cc(CN(C(=O)CC)C1CCCCC1)c1nnnn12`, the luminescence is reported as 16400 (active).
With `c1ccc(-c2nnc3n2NC(c2ccc4c(c2)OCO4)S3)cc1` (configuration not stated) the luminescence was 13600 (active).
In the case of `COC(=O)C(C)C1Sc2ccccc2NC1=O` (configuration not stated), the luminescence is reported as 11200 (active).
`COc1cc(NC(=O)N2CCOCC2)cc(OC)c1` gave a luminescence of 7060.
For `CCn1c(=N)c(S(=O)(=O)c2ccc(F)cc2)cc2c(=O)n3ccccc3nc21`, the luminescence was 18300 (active).
In the case of `CC(C)n1c(C(O)c2ccccc2)nc2ccccc21` (configuration not stated), the luminescence is reported as 6650 (active).
With `COc1ccc(Nc2cc(C)nc(-n3nc(C)cc3C)n2)cc1` the luminescence was 13700 (active).
In the case of `C#CCNc1nc(C(C)C)nc2c1nnn2Cc1ccccc1F`, the luminescence is reported as 11700 (active).
`O=C(C1CCC1)N1CCc2cc(S(=O)(=O)NCc3cccnc3)ccc21` was tested, and the luminescence was 13000 (active).
In the case of `Cc1ccc(C2CC(c3cccc(Br)c3)n3nc(N)nc3N2)cc1` (configuration not stated), the luminescence is reported as 10800 (active).
For `CCOc1cccc(-n2nnnc2-c2ccc(OC)cc2)c1`, the luminescence was 10400 (active).
For `CCOC(=O)c1cc(C)sc1NC(=O)C1CCC1`, the luminescence was 19700 (active).
With `CCCCNc1nc2ccccc2nc1NS(=O)(=O)c1cccs1` the luminescence was 15900 (active).
With `CCn1ncc(C2=NOC(C(=O)Nc3ccccc3C(=O)OC)C2)c1C` (configuration not stated) the luminescence was 14000 (active).
For `CCCCSc1nc2c(c(=O)n1CC)SC(C)C2` (configuration not stated), the luminescence was 8100 (active).
